High-throughput results (PubChem BioAssay)
Only some compounds are listed: those with a hit (about 17% of all), similar ones and a draw of the others.
DT40 TDP1 no CPT: qHTS for Inhibitors of human tyrosyl-DNA phosphodiesterase 1 (TDP1): qHTS in cells in absence of CPT | Potency, µM (doses to about 46.2 µM), without a hit: top-dose activity change, negative = growth inhibition, usual class: inhibitors | DT40 Tdp1-/- hTDP1 cells, no CPT, ATP luminescence, 48 h | 420,000 tested, 15% active | AID 686978, 2013; further: on the % scale 0 is the no-effect control and ±100 the full control effect; nearly all actives have a fitted effect of over 55% in size
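Compound effects on proliferation are scored in DT40 Tdp1-/-;hTDP1 cells in the absence of CPT. ATP levels (CellTiter-Glo luminescence) are recorded after a ≥48 hr, 37 °C incubation.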
TDP1 cell CPT: qHTS for Inhibitors of human tyrosyl-DNA phosphodiesterase 1 (TDP1): qHTS in cells in presence of CPT; chicken DT40 Tdp1-/-;hTDP1 cells + 20 nM CPT, ATP luminescence, 48 h; Potency, µM (highest dose often 46.2 µM), for the others: at the top dose activity change, negative = growth inhibition, usual class: inhibitors; 420,000 tested, 12% active; further: on the % scale 0 is the no-effect control and ±100 the full control effect; nearly all actives have a fitted effect of over 55% in size
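Cell growth measured by CellTiter-Glo luminescence after a minimum 48 h, 37 C compound exposure with 20 nM CPT in Tdp1-knockout DT40 cells stably expressing hTDP1, seeded 400/well; qHTS titration format.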
ClpP mod: qHTS Assay for Activators of ClpP; ATP-dependent Clp protease proteolytic subunit (Bacillus subtilis (strain 168)), P80244; purified B. subtilis ClpP, FRET peptide cleavage, 20 min; Potency, µM (highest dose often 57.5 µM), for inactives: top-dose activity change, negative = active; 340,000 tested, 1.9% active; AID 651965, 2013; active means well fitted falling curve with a large enough effect; inconclusive means small, poorly fitted or top-dose-only effect; inactive means no such curve, though single readings can be large or run the other way; further: the source files actives as falling curves though it sought activators and does not explain the sign; nearly all actives have a fitted effect of over 65% in size
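Purified B. subtilis ClpP, 10 microg/mL final in Tris/HCl pH8 with KCl, BSA, glycerol and Tween-20, cleaved an Abz/nitrotyrosine-quenched decapeptide. Fluorescence (ex 320, em 430) was read at 0 and 20 min at room temperature. Delta was normalized to 5.8 microM ADEP and DMSO/no-enzyme controls.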
TDP1 block: qHTS Assay for Inhibitors of Tyrosyl-DNA Phosphodiesterase (TDP1). Tyrosyl-DNA phosphodiesterase 1 (Homo sapiens), Q9NUW8. recombinant TDP1, AlphaScreen DNA substrate cleavage. Potency, µM (titrated, usually from 130 µM), for the others: at the highest dose activity change, negative = inhibition, hits mostly inhibitors. 350,000 tested, 0.28% active. AID 485290, 2010; further: on the % scale 0 is the no-effect control and ±100 the full control effect; nearly all actives have a fitted effect of over 40% in size
Target sequence (Q9NUW8 whole entry, looked up): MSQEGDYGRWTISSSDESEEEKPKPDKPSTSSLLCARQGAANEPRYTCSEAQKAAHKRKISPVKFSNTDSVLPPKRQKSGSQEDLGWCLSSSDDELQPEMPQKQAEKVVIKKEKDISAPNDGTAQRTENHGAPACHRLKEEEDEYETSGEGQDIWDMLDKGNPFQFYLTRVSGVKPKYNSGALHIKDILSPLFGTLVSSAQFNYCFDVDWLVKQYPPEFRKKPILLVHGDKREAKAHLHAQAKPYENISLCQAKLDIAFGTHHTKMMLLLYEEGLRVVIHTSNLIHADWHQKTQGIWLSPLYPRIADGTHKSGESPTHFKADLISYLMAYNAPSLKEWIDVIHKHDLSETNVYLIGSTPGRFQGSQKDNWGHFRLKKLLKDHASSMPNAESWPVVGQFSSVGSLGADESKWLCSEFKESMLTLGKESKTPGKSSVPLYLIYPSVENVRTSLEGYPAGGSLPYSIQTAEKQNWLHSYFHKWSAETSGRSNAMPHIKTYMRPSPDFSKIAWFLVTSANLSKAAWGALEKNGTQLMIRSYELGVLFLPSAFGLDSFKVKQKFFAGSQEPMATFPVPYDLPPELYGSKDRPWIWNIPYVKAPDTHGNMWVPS
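E. coli-derived human Tdp1, 1 nM final. Cpd preinc 15 min RT; substrate 15 nM final, 5 min RT; AS bead mix 10 ug/ml final, 10 min RT. Signal loss = tyrosine-FITC cleavage. No-enzyme wells = max signal.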
Starred values were filed as active, the others as inactive; ? = inconclusive; . = not tested or not shown; [ ] = remark or other dose. Unless noted, the call rests on the fitted dose curve; in most records, active means well fitted curve in the direction sought with a large enough effect; inconclusive means small, poorly fitted or top-dose-only effect, or another doubt; inactive means no such curve, though single readings can be large; an effect the other way counts as inactive or inconclusive. Potency means the concentration at half of the fitted maximal effect.

SMILES	DT40 TDP1 no CPT	TDP1 cell CPT	ClpP mod	TDP1 block
O=C(CCC(=O)NNC(=O)c1ccccc1[N+](=O)[O-])NCc1ccccc1	5.0%	7.9%	.	2.5%
COc1ccccc1[C@H]1C(c2cccc(C)c2)=NN(c2ccccc2)[C@@H]1CO	?	?	4.4%	-15.2%[56.1 µM]
CC(=O)N1CCN(c2ccc([N+](=O)[O-])c(-n3nc(C)cc3C)c2)CC1	-2.9%	-6.3%	1.4%	0.0%
C[C@@H]1C=C[C@](Cc2ccccc2)(C(=O)NCCCNc2ncc(C(F)(F)F)cc2Cl)N1C(=O)c1ccccc1	.	.	.	9.9%
O=C(NCc1ccccc1)c1cc(C2COCCN2C(=O)C2CC2)on1 (centres undefined)	5.2%	-9.2%	-1.3%	.
CC(=O)Nc1ccc(S(=O)(=O)NC(C)C(=O)NCC(c2ccco2)N2CCCCC2)cc1 (centres undefined)	-26.5%	0.1%	-0.4%	-0.3%
Cc1ccc(NC(=O)COc2coc(CN3CCN(c4ccccc4)CC3)cc2=O)cc1	20.6µM*	-29.4%	-4.5%	-3.1%
COc1ccc(C2=NOC(C(=O)N3CCN(c4ccccc4OC)CC3)C2)cc1 (centres undefined)	23.1µM*	16.4µM*	1.2%	2.0%
CC1=N/C(=C/c2ccc([N+](=O)[O-])cc2)C(=O)N1c1ccc(Cl)cc1Cl	25.9µM*	?	-0.4%	-9.8%
Cc1ccc(S(=O)(=O)Nc2c(C)cc(C)nc2Cl)cc1	-5.3%	-15.3%	0.2%	.
COc1ccc(C(CNC(=O)c2oc3cc(Br)ccc3c2C)N2CCCCC2)cc1 (centres undefined)	23.1µM*	16.4µM*	0.7%	5.7%
Cc1cccc(NS(=O)(=O)c2cccs2)n1	3.7%	-1.4%	20µM*	2.2%
COc1ccccc1/C=C/C(=O)Nc1ccc2c(c1)OCCO2	10.3µM*	8.2µM*	0.2%	7.1%
CN(C)S(=O)(=O)c1ccc(-c2csc(N/N=C/c3ccc(O)cc3)n2)cc1	0.651µM*	0.92µM*	.	7.1%
CCOC(=O)c1cnc2ccc(OC)cc2c1Nc1ccc2c(c1)OCCO2	18.4µM*	?	-3.1%	4.9%
O=C(COC(=O)/C=C/c1ccco1)Nc1ncc(Cl)cc1Cl	-19.1%	-10.2%	-2.0%	20µM*
COc1ccccc1-n1c(=O)oc2ccc(Cl)cc2c1=O	16.4µM*	?	66.5%	1.1%
CC(C)NC(=O)COc1coc(CN2CCN(c3cccc(Cl)c3)CC2)cc1=O	5.2%	-19.5%	0.1%	2.4%
Cc1ccc(CSc2nc3c([nH]c4ccccc43)c(=O)n2C)cc1	?	?	-2.8%	-2.2%
COc1ccc(OC)c(CNC(=O)c2cc(S(=O)(=O)N3CCC(C)CC3)cn2C)c1	?	?	-2.5%	4.1%
CCCc1cc(=O)[nH]c(SCC(=O)Nc2cc(S(=O)(=O)N3CCCCC3)ccc2C)n1	12.9%	-19.8%	-0.3%	4.4%
O=C(COc1ccccc1)NCC(c1ccco1)N1CCN(c2ccccc2F)CC1 (centres undefined)	?	?	1.78µM*	.
COc1ccc(CC(=O)Nc2cc(S(=O)(=O)N3CCCCC3)ccc2OC(C)C)cc1OC	20.6µM*	?	1.8%	.
O=C(Cc1c(F)cccc1Cl)NCC(=O)OCc1ccccc1	-1.8%	7.0%	.	-7.0%
C[n+]1ccc(C(=O)NCCC[N+](C)(C)C)cc1/C=N/O	-19.5%	0.7%	.	4.8%
SMILES	DT40 TDP1 no CPT	TDP1 cell CPT	ClpP mod	TDP1 block
CSc1ccc(CCNC(=O)C2CCCN(S(=O)(=O)N(C)c3ccc(F)cc3)C2)cc1 (centres undefined)	9.2µM*	6.51µM*	-1.9%	0.0%
O=c1onc(-c2ccc(Cl)cc2Cl)n1-c1cccnc1	-3.6%	4.5%	-0.1%	0.0%
COc1cc(C2CC(=O)c3c([nH]c(C(=O)OCc4ccc(C)cc4)c3C)C2)cc(OC)c1OC (centres undefined)	0.92µM*	1.46µM*	-1.2%	5.0%
c1nc(NCC2CCCO2)c2ccc(-c3ccc4c(c3)OCO4)cc2n1 (centres undefined)	.	.	.	-0.9%
COc1cccc(-c2nn(C)c3sc(C(=O)NCc4cc(OC)ccc4OC)cc23)c1	?	?	?	4.7%
CCN(CC)c1ccc(/C=N/NC(=O)c2nnn(-c3nonc3N)c2-c2ccc(C)cc2)cc1	?	?	-18.0%	2.0%
CCN(C(=O)c1ccc(Cl)c([N+](=O)[O-])c1)c1ccccc1	14.6µM*	?	.	-2.4%
COc1cccc(OC)c1C(=O)NCCSC1CCCCC1	18.4µM*	13µM*	1.7%	5.8%
C[C@H]1NC(=O)[C@]2(C)[C@@H](c3ccccc3)[C@H]3COc4ccccc4[C@H]3N2C1=O	-3.6%	-3.2%	-9.6%	.
Cc1ccc(OCCN2CCN(C(=O)CCC(=O)Nc3nnc(C)s3)CC2)cc1	-4.6%	-11.4%	-0.9%	-2.4%
COc1ccc(CNc2nc3ccccc3n2C)c(OC)c1	16.4µM*	?	0.0%	0.0%
COc1ccc(Br)cc1/C=C/C(=O)NC(=S)Nc1ccc(CN2CCOCC2)cc1	16.4µM*	16.4µM*	1.4%	8.2%
O=C(Nn1cnnc1)c1cc(Cl)cc(Cl)c1	-2.3%	6.7%	.	.
COc1ccc(C(=O)C2CCN(C(=O)Nc3ccc(C)cc3)CC2)cc1	?	0.6%	0.6%	8.8%
CCOC(=O)C1(CCOC)CCN(Cc2cnc(-c3cccc(C)c3)nc2)CC1	16.4µM*	?	.	.
COc1ccc(CC(N)c2csc(NC(=O)c3cccs3)n2)cc1 (centres undefined)	23.1µM*	18.4µM*	-2.4%	.
CC(C)N1CCc2c(sc(NC(=O)c3ccc(S(=O)(=O)N4CCCCC4C)cc3)c2C(N)=O)C1 (centres undefined)	?	?	0.1%	4.2%
O=C(COC(=O)c1ccc(Br)o1)NC1CCCc2ccccc21 (centres undefined)	-15.4%	-12.1%	-0.6%	0.5%
COc1ccc(N2CCN(c3ccc4nnc(CCC(=O)Nc5ccc(C)cc5)n4n3)CC2)cc1	23.1µM*	?	0.5%	.
COc1ccc([C@H]2CC(=O)C=C(c3cccc(Br)c3)C2)cc1	?	?	1.5%	-2.2%
CC[C@]12c3[nH]c4cc(-c5ccco5)ccc4c3CCN1C(=O)[C@@H](CC(=O)NC(C)(C)C)C[C@@H]2C(=O)N1CCN(C(=O)C2CC2)CC1	20.6µM*	14.6µM*	3.4%	1.1%[56.1 µM]
Cc1ccc(Cl)cc1NC(=O)c1ccc(-c2nc(CSc3ccccc3)c(C)o2)cc1	6.51µM*	9.2µM*	12.6µM*	-5.6%
CCCOCCOC(=O)c1[nH]c2c(c1C)C(=O)CC(c1cc(OC)ccc1OC)C2 (centres undefined)	5.8µM*	5.17µM*	-0.1%	2.6%
COCc1cccc(-c2csc(C(O)c3ccc(F)c(OC)c3)n2)c1 (centres undefined)	20.6µM*	8.2µM*	-2.3%	.
Cc1nc2c(C(=O)O)cnn2c(C)c1Cc1ccccc1F	-4.3%	-18.3%	?	5.6%
CSCCC(N=C(NS(=O)(=O)c1ccc(C)cc1)c1ccccc1)C(=O)O (centres undefined)	16.7%	-6.6%	-0.3%	.
